Experimental data from the supplement of paper PMC11732987, “Enantioselective OTUD7B fragment discovery through chemoproteomics screening and high-throughput optimisation” (Communications Chemistry, 2025).

Experiments:
Assay in all cases: log2 ratio of Biotin-Ahx-Ub-VS probe labelling (fragment/DMSO); higher = less target engagement (more negative = stronger competition), active = hit call of the paper (q ≤ 0.05, log2 ratio ≤ -1)
Settings in all cases: compound concentration: 200 uM; treatment time: 3 h
USP42 = molecular target: T1, USP42 (UniProt Q9H9J4)
T1 sequence (whole entry): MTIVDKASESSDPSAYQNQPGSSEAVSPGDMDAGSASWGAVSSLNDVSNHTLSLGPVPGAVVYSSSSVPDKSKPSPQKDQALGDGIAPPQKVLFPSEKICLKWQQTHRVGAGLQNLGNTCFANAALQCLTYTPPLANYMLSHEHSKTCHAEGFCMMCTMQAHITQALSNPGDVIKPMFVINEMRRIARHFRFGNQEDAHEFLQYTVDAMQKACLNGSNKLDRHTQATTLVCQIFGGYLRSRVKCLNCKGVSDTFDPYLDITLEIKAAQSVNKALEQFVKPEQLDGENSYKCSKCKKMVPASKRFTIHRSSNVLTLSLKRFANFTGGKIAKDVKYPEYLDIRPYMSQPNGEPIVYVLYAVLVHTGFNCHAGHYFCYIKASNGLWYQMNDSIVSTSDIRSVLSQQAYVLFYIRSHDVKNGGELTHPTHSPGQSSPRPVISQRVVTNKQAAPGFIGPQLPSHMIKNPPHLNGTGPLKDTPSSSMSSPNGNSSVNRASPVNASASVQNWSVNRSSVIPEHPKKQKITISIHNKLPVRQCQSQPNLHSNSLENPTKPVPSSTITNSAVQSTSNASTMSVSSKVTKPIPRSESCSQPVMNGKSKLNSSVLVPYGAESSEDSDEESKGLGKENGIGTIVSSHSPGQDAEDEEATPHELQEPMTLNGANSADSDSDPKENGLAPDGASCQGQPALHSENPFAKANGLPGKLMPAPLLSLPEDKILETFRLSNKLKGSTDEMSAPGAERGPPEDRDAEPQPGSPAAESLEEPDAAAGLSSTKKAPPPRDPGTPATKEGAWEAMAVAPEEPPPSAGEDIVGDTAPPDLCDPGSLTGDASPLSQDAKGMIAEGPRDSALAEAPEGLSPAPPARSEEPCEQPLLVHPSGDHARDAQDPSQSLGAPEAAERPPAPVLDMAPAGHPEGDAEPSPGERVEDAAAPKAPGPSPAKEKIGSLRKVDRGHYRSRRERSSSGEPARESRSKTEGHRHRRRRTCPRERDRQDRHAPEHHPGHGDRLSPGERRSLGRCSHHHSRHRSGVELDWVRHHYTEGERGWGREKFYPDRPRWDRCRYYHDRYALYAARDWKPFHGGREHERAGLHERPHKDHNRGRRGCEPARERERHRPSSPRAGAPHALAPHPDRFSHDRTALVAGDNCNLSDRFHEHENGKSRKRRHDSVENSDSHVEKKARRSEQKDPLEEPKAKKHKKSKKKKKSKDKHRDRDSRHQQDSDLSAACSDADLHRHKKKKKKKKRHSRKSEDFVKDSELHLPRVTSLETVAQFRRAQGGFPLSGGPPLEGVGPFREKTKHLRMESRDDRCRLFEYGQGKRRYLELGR
Procedure, shortened: (§1)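 HEK293T lysate (495 µg per sample, in Tris/CHAPS/IGEPAL buffer with protease inhibitors) was exposed in triplicate for 3 h to fragment at 200 µM or to vehicle, then to Biotin-Ahx-Ub-VS at 0.5 µM final for 1 h. Labelled DUBs were enriched on NeutrAvidin, digested with LysC and trypsin, and analysed by diaPASEF LC-MS/MS. Spectronaut label-free quantities were normalised to the global median, and values are average log2 ratios of fragment over vehicle from an unpaired t-test. Only proteins with ≥2 unique peptides were used.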

USP46 = USP46 (UniProt P62068)
Procedure, shortened: as §1

USP47 = molecular target: T2, USP47 (UniProt Q96K76)
T2 sequence (whole entry): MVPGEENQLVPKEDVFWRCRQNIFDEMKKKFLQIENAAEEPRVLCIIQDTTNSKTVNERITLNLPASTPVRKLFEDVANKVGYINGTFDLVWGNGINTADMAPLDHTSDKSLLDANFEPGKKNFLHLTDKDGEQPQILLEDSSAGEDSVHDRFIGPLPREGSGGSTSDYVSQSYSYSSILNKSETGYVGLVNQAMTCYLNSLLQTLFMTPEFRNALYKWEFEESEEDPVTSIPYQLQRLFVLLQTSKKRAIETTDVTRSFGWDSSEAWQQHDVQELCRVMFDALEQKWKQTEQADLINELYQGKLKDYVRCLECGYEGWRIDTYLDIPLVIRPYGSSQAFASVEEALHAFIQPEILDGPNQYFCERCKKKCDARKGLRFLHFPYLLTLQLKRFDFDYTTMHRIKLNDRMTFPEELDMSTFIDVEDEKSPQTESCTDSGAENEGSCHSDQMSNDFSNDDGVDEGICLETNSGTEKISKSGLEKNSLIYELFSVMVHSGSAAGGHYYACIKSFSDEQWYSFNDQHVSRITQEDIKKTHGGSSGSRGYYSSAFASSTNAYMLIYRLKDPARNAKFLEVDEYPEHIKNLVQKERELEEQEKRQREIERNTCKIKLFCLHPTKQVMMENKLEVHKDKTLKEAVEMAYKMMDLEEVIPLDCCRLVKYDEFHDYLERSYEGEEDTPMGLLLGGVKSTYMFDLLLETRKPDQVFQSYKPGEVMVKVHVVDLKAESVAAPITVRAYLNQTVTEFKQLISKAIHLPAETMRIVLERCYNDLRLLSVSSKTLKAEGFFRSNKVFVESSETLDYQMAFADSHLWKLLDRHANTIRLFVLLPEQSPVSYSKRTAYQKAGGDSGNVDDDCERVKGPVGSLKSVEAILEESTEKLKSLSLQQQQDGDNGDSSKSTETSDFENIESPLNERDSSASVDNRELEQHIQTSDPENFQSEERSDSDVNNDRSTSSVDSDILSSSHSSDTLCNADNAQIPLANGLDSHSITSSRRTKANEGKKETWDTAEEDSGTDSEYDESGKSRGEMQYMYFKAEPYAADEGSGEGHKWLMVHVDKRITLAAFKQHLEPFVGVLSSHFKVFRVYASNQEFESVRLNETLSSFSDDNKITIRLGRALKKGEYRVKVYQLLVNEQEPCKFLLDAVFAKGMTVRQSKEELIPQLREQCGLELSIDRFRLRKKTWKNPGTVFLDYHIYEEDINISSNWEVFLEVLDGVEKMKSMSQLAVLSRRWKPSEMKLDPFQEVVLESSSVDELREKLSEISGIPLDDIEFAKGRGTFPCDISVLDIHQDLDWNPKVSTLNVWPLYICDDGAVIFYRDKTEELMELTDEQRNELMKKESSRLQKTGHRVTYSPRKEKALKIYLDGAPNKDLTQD
Procedure, shortened: as §1

USP48 = molecular target: T3, USP48 (UniProt Q86UV5)
T3 sequence (whole entry): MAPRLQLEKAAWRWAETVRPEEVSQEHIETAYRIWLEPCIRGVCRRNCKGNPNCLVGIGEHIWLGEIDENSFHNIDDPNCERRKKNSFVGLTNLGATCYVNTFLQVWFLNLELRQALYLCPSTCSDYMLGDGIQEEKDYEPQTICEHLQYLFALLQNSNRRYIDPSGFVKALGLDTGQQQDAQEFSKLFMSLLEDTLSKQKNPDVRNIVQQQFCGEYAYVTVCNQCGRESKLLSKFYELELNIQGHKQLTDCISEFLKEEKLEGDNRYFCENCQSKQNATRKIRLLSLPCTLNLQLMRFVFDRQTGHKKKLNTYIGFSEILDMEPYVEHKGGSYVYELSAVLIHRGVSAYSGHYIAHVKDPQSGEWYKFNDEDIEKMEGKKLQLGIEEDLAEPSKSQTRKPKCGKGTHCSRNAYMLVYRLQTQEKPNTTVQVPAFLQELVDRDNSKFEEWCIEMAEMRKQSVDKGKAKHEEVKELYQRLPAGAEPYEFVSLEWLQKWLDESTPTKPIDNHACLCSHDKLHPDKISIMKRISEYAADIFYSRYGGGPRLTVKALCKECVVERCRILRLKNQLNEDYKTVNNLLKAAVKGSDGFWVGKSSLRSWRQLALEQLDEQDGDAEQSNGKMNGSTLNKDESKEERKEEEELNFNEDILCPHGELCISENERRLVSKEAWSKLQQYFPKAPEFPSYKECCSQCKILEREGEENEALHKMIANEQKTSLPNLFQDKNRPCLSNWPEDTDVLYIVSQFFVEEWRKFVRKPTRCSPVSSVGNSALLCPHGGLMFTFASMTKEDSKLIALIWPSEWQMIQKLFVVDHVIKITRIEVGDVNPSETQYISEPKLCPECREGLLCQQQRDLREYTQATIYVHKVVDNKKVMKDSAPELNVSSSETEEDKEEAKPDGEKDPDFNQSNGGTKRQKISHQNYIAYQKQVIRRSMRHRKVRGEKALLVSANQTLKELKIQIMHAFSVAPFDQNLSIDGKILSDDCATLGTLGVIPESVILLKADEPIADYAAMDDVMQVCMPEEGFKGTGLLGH
Procedure, shortened: as §1

USP5 = molecular target: T4, USP5 (UniProt P45974)
T4 sequence (whole entry): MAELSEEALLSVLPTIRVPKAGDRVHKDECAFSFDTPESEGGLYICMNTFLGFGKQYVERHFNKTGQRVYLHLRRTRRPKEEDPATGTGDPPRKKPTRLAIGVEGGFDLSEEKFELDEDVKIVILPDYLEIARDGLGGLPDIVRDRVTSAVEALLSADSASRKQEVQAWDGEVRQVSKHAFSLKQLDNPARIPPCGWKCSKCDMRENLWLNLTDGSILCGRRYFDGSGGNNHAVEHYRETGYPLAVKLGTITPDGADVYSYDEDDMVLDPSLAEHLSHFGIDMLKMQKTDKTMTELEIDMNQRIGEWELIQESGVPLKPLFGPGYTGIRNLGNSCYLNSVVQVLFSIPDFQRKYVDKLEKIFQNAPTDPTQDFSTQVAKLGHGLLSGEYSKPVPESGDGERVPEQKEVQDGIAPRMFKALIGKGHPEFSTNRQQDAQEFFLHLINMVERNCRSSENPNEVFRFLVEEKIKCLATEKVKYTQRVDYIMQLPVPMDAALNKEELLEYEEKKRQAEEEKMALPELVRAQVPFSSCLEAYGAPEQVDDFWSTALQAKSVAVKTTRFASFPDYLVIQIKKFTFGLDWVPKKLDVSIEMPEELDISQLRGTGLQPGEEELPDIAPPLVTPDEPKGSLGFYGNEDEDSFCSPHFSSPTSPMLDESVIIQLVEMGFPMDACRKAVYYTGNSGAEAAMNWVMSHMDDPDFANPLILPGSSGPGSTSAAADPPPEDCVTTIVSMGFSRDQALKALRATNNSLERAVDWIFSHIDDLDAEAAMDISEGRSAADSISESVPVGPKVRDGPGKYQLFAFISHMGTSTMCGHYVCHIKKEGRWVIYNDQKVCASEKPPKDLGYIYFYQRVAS
Procedure, shortened: as §1

USP54 = USP54 (UniProt Q70EL1)
Procedure, shortened: as §1

USP7 = USP7 (UniProt Q93009)
Procedure, shortened: as §1

USP8 = molecular target: T5, USP8 (UniProt P40818)
T5 sequence (whole entry): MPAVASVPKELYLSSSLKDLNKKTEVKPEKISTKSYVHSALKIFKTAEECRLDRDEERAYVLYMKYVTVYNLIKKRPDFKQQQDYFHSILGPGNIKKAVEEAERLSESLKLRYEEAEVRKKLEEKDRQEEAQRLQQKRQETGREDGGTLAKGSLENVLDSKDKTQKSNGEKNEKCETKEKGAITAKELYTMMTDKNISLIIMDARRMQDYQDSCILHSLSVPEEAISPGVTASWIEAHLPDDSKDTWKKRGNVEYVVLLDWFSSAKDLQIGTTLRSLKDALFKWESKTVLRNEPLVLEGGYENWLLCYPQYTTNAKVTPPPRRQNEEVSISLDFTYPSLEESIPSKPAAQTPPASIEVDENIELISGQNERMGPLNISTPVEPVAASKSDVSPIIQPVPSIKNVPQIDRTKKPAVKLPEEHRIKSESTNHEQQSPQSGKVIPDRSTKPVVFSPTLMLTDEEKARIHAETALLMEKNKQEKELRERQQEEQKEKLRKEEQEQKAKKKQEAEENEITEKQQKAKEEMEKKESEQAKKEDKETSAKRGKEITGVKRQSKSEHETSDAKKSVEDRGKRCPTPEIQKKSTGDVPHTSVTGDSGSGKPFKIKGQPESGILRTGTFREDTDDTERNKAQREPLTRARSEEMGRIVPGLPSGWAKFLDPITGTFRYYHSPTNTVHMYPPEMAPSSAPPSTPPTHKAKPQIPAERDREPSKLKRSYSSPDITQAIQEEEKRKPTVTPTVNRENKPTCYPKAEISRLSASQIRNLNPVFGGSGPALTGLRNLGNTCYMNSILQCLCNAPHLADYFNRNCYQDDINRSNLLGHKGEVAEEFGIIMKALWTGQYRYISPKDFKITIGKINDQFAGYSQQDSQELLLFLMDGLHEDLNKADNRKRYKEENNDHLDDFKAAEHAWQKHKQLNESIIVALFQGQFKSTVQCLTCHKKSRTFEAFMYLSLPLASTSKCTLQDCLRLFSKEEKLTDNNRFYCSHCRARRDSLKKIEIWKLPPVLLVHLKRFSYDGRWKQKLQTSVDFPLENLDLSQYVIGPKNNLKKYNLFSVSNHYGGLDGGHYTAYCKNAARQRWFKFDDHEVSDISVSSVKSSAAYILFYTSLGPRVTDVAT
Procedure, shortened: as §1

Measured: log2 ratio of Biotin-Ahx-Ub-VS probe labelling

USP46, sequence (P62068 whole entry): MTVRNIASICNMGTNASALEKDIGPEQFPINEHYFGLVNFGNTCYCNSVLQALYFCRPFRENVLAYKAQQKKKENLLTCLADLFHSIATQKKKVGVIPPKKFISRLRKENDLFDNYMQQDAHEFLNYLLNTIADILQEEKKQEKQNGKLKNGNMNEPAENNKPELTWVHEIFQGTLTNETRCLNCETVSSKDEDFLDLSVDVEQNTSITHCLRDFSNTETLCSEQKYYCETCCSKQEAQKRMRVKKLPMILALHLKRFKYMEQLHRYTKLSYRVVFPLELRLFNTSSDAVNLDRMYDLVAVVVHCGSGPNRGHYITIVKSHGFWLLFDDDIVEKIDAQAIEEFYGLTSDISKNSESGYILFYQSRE
USP54, sequence (Q70EL1 whole entry): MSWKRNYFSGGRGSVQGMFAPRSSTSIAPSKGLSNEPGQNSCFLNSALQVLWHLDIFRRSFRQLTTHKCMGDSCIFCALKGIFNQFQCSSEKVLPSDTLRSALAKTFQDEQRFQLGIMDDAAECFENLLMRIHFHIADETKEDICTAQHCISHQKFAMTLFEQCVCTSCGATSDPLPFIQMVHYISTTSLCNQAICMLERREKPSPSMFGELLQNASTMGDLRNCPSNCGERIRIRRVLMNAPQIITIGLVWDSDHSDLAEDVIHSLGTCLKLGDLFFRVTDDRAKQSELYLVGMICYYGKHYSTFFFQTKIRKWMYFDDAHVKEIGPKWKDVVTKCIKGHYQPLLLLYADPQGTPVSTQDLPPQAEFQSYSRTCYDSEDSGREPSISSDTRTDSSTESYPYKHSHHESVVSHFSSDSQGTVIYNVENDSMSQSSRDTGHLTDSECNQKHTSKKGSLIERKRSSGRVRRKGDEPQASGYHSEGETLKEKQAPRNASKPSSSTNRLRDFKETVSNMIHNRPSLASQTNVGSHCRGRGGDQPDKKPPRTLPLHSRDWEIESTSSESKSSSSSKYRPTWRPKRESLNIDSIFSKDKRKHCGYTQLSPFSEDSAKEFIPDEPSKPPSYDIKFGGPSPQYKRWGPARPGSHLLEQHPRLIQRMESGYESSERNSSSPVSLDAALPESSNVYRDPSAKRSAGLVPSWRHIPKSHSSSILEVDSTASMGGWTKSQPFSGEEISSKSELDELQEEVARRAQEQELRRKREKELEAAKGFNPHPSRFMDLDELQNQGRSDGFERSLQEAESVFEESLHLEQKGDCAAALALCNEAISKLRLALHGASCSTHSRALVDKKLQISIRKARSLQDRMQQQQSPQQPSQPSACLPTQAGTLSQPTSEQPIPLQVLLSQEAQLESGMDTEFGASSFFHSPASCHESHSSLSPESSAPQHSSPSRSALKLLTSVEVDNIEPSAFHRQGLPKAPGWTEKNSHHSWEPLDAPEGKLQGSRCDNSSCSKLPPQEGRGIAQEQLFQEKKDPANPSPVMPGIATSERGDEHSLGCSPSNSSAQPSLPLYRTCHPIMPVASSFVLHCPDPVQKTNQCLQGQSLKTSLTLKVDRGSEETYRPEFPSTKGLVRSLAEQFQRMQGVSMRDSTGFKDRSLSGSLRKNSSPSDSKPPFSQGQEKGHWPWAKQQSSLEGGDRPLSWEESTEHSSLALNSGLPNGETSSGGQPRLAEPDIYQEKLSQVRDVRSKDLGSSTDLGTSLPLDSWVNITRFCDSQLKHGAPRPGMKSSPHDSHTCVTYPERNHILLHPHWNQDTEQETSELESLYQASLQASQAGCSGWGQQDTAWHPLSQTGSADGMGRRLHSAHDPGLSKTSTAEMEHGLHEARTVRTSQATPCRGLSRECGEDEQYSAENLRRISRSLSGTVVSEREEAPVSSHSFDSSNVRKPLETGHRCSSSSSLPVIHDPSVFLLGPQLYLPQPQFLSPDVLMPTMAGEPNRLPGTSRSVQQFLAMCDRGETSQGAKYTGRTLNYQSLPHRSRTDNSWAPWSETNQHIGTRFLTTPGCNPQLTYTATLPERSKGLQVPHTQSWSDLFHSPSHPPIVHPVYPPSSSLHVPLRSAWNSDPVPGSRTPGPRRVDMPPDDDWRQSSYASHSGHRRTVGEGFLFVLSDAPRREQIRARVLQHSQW
USP7, sequence (Q93009 whole entry, looked up): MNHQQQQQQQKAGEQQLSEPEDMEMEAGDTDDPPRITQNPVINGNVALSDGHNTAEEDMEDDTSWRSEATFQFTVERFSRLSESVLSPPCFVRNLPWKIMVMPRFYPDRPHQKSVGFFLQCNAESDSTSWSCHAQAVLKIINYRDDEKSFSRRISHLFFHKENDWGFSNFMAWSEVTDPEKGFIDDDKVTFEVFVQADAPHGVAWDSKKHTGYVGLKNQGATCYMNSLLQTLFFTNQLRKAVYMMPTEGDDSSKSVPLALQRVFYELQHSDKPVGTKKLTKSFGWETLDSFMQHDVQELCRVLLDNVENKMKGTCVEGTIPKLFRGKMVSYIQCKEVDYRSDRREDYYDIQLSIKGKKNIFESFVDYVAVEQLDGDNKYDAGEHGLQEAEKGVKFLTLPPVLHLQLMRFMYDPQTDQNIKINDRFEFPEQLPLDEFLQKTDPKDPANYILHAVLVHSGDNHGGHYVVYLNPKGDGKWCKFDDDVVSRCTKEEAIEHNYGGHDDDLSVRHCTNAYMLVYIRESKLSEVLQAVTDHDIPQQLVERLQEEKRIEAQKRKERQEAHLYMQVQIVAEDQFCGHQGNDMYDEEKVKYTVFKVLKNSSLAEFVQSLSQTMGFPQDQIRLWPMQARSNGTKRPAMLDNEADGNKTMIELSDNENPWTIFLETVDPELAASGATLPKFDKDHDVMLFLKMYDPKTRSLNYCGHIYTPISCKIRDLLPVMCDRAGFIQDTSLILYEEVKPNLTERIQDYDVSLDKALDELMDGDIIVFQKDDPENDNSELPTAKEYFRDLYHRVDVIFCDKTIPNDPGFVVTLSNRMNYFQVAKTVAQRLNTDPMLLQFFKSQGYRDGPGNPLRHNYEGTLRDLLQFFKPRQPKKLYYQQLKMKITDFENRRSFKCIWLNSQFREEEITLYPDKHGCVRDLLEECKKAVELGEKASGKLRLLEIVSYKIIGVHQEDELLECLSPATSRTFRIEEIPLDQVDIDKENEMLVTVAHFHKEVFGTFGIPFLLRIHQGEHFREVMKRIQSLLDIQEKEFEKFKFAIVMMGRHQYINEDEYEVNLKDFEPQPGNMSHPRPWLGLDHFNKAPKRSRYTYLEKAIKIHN

Cc1cccc2nc(CCNC(=O)CCl)cn12.Cl
inactive: USP42 -0.108 | USP46 -0.0973 | USP47 0.216 | USP48 -0.0534 | USP5 -0.101 | USP54 0.94 | USP7 -0.308 | USP8 -0.222
